From PubChem BioAssay AID489028 (Sanford-Burnham Center for Chemical Genomics, 2010)
The whole screen tested about 10,000 compounds, of which about 5,600 (56%) were called active. So high a share suggests a set chosen from earlier hits. Not all results are given here. Unmarked numbers belong to inactive results. No stated cut-off is given here; in the data, active means inhibition above about 40%; inactive means the rest.

Biological target: Protein Mdm4 (Homo sapiens) + E3 ubiquitin-protein ligase Mdm2 (Homo sapiens) (UniProt O15151+Q00987)
Assay: Mdm2-MdmX complex disruptors, retested hits, confirmation, luminescence, single concentration (AID 489028)
Details: Mdm2-MdmX binding, luminescent assay; at 8 µM; hits give high values

Protein Mdm4 (Homo sapiens) + E3 ubiquitin-protein ligase Mdm2 (Homo sapiens), sequence (O15151 whole entry, looked up): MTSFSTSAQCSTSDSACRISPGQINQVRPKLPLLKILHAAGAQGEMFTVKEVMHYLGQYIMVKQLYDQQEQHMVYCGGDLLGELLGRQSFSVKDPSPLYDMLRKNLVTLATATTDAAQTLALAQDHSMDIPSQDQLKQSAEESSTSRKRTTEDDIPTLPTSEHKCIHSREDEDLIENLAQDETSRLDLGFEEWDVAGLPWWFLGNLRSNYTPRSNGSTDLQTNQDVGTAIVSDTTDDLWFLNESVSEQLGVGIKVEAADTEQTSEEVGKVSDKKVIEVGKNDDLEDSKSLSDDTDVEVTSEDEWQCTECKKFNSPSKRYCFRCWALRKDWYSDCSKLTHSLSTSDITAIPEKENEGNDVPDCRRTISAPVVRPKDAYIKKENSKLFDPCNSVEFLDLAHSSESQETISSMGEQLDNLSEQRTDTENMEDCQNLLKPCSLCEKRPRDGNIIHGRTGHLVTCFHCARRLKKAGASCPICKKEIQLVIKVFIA
Protein Mdm4 (Homo sapiens) + E3 ubiquitin-protein ligase Mdm2 (Homo sapiens), sequence (Q00987 whole entry, looked up): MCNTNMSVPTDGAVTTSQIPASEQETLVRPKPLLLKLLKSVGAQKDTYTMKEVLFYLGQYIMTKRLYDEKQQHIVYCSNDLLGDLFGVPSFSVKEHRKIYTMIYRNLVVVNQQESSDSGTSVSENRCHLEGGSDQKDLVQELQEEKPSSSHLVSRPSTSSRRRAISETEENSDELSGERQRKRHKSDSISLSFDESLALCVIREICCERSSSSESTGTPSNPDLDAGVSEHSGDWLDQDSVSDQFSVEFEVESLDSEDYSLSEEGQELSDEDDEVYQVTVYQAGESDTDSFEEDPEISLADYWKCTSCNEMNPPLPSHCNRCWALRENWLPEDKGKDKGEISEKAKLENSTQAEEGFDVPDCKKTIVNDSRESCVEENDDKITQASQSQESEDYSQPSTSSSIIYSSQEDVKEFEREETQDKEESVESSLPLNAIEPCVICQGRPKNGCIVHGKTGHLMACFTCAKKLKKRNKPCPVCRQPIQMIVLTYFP

Compound	inhibition
N#Cc1c(NC(=O)CSc2nc3ccccc3c(=O)n2Cc2ccco2)sc2c1CCCC2	36.7%
Cc1ccc(Oc2nc(-c3ccccn3)nc3ccccc23)cc1	3.9%
CCCC(=O)Nc1nc2ccc(NC(=O)c3cccnc3)cc2s1	48.4% (active)
Cc1[nH]c(=O)c(C(=O)/C=C/c2ccccc2)c2c1CCCC2	99.5% (active)
CCN(CCCNC(=O)CSc1cc(=O)n(C)c2cc(Cl)ccc12)Cc1ccccc1	19.6%
COc1ccc(/C=C/C(=O)Nc2ccc(C34CC5CC(CC(O)(C5)C3)C4)cc2)cc1OC	36.9%
COc1ccc(Nc2oc(-c3ccccc3Cl)nc2C#N)cc1	42.7% (active)
COc1cc(NS(=O)(=O)c2ccc3ccccc3c2)c2ncccc2c1	88.3% (active)
Cc1cccc2sc(N(CCCN(C)C)C(=O)CCS(=O)(=O)c3ccccc3)nc12	52% (active)
CN1CCN(CCCNC(=O)c2ccc(/C=C3\Oc4ccccc4N(Cc4ccc(Cl)cc4)C3=O)cc2)CC1	55% (active)
CCOc1ccc2nc(Cl)c(C3CC(c4ccccc4)=NN3C(=O)c3cccs3)cc2c1 (stereo not given)	5.3%
CC(C)c1cc(C(=O)N/N=C/C(Br)=C/c2ccccc2)n[nH]1	35.2%
c1ccc2c(c1)C(=NC1CCCCC1)NC2=NC1CCCCC1	53.5% (active)
Cc1cccc([C@@H]2[C@@H]3C(=O)N(Cc4ccccc4)C(=O)[C@@H]3[C@]3(C)C(=O)N(c4ccc(Br)cc4)C(=O)N23)c1	24.9%
CCOc1cc(NC(=O)c2ccco2)c(OCC)cc1NC(=O)COc1ccccc1	25.9%
CCOc1cc(C(=O)N2CCc3cc(OC)c(OC)cc3C2)ccc1OC(F)F	56.4% (active)
COc1ccc(C(C[N+](=O)[O-])n2nc(C)cc2C)cc1 (stereo not given)	9.85%
COc1ccc(C(=O)O/N=C(\N)Cc2ccc(Cl)cc2Cl)cc1OC	97.6% (active)
O=C(c1[nH]ncc1-c1ccc(Cl)cc1)C1CO1 (stereo not given)	45.3% (active)
CC[C@]1(C(=O)OC)[C@H]2C(=O)N(Cc3ccccc3)C(=O)[C@H]2[C@H]2CN=C(SCc3ccc(C#N)cc3)N21	98.8% (active)
CCOc1ccc(S(=O)(=O)Nc2cccc(C(=O)NCC3(N4CCCCC4)CCCCC3)c2)cc1	78.6% (active)
COc1ccc(CS(=O)/C(Cl)=C(/Cl)C(=O)Nc2ccc(OC)nc2)cc1 (stereo not given)	100% (active)
O=C(Nc1cccc(C(F)(F)F)c1)c1ccc(N2CCNCC2)c([N+](=O)[O-])c1	8.6%
COc1c(C)c2c(c(O)c1C/C=C(\C)CCC(=O)O)C(=O)OC2	80.7% (active)
Oc1c(CN2CCN(c3ccc(F)cc3)CC2)cc(Cl)c2cccnc12	85.5% (active)
